Reference: paper PMC5540273 (PLoS ONE, 2017)

Assays:
Details in all cases: concentration: 1 μM, replicates: in singlicate; n = 1
TAOK2 = test system: TAOK2
TAOK3 = test system: TAOK3
TBK1 = test system: TBK1
TEC = test system: TEC
TESK1 = test system: TESK1
TGFBR1 = test system: TGFBR1
TGFBR2 = test system: TGFBR2
TIE1 = test system: TIE1
TIE2 = test system: T1, TIE2
T1 construct: gene TEK

TLK1 = test system: TLK1
TLK2 = test system: TLK2
TNIK = test system: TNIK
TNK1 = test system: TNK1
TNK2 = test system: TNK2
TNNI3K = test system: TNNI3K
TRKA = test system: T2, TRKA
T2 construct: gene NTRK1

TRKB = test system: TRKB
TRKC = test system: T3, TRKC
T3 construct: gene NTRK3

TRPM6 = test system: TRPM6
TSSK1B = test system: TSSK1B
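Note: KINOMEscan kinase panel screen.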

O=c1cc(N2CCOCC2)nc2n(Cc3cccc(C(F)(F)F)c3)ccn12 [GSK2297543]
%Inh (TAOK2): 0%
%Inh (TAOK3): 0%
%Inh (TBK1): 24%
%Inh (TEC): 0%
%Inh (TESK1): 18%
%Inh (TGFBR1): 0%
%Inh (TGFBR2): 0%
%Inh (TIE1): 0%
%Inh (TIE2): 0%
%Inh (TLK1): 12%
%Inh (TLK2): 3%
%Inh (TNIK): 0%
%Inh (TNK1): 0%
%Inh (TNK2): 11%
%Inh (TNNI3K): 6%
%Inh (TRKA): 20%
%Inh (TRKB): 0%
%Inh (TRKC): 0%
%Inh (TRPM6): 0%
%Inh (TSSK1B): 16%

Cl.Oc1cccc(Nc2ccnc3cc(-c4ccncc4)ccc23)c1 [GW494601]
%Inh (TAOK2): 0%
%Inh (TAOK3): 0%
%Inh (TBK1): 9%
%Inh (TEC): 1%
%Inh (TESK1): 16%
%Inh (TGFBR1): 76%
%Inh (TGFBR2): 99.5%
%Inh (TIE1): 50%
%Inh (TIE2): 48%
%Inh (TLK1): 0%
%Inh (TLK2): 9%
%Inh (TNIK): 86%
%Inh (TNK1): 72%
%Inh (TNK2): 16%
%Inh (TNNI3K): 33%
%Inh (TRKA): 68%
%Inh (TRKB): 11%
%Inh (TRKC): 25%
%Inh (TRPM6): 0%
%Inh (TSSK1B): 0%

COc1ccc(CNC(=O)NC2CCN(c3ccnc(Nc4ccc(OC)cc4)n3)C2)cc1 (stereo not shown) [GSK1379727]
%Inh (TAOK2): 7%
%Inh (TAOK3): 0%
%Inh (TBK1): 0%
%Inh (TEC): 0%
%Inh (TESK1): 16%
%Inh (TGFBR1): 38%
%Inh (TGFBR2): 0%
%Inh (TIE1): 17%
%Inh (TIE2): 0%
%Inh (TLK1): 0%
%Inh (TLK2): 0%
%Inh (TNIK): 0%
%Inh (TNK1): 0%
%Inh (TNK2): 12%
%Inh (TNNI3K): 0%
%Inh (TRKA): 0%
%Inh (TRKB): 0%
%Inh (TRKC): 47%
%Inh (TRPM6): 0%
%Inh (TSSK1B): 13%

COc1cc2c(cc1OC[C@@H](O)CO)ncc1c3ccc(C#N)cc3[nH]c21
%Inh (TAOK2): 0%
%Inh (TAOK3): 0%
%Inh (TBK1): 68%
%Inh (TEC): 0%
%Inh (TESK1): 0%
%Inh (TGFBR1): 23%
%Inh (TGFBR2): 0%
%Inh (TIE1): 0%
%Inh (TIE2): 0%
%Inh (TLK1): 11%
%Inh (TLK2): 0%
%Inh (TNIK): 64%
%Inh (TNK1): 36%
%Inh (TNK2): 0%
%Inh (TNNI3K): 0%
%Inh (TRKA): 98.8%
%Inh (TRKB): 90%
%Inh (TRKC): 66%
%Inh (TRPM6): 0%
%Inh (TSSK1B): 3%

O=C(NCCNc1ccnc(Nc2ccc(F)cc2)n1)c1cc2ccccc2s1 [GSK1379874]
%Inh (TAOK2): 0%
%Inh (TAOK3): 0%
%Inh (TBK1): 17%
%Inh (TEC): 8%
%Inh (TESK1): 97.2%
%Inh (TGFBR1): 7%
%Inh (TGFBR2): 0%
%Inh (TIE1): 0%
%Inh (TIE2): 0%
%Inh (TLK1): 0%
%Inh (TLK2): 0%
%Inh (TNIK): 0%
%Inh (TNK1): 0%
%Inh (TNK2): 7%
%Inh (TNNI3K): 0%
%Inh (TRKA): 0%
%Inh (TRKB): 4%
%Inh (TRKC): 38%
%Inh (TRPM6): 11%
%Inh (TSSK1B): 0%
